Screens as filed in PubChem.
FMDV inh = High Throughput Screening for Foot and Mouth Disease Virus Antivirals; FMDV antiviral cell-based qHTS; Potency, µM (doses to about 57.9 µM), hits mostly inhibitors; hit rate 1.2% among 410,000; calls by dose curve; tested in HEK293T cells; note: read-out not given here; nearly all actives have a fitted effect of over 45% in size
HCMV inh = qHTS Assay for inhibitors of the human cytomegalovirus (HCMV) | HFF cells, HCMV-luciferase reporter, 72 h; hits give low values | activity change, negative = inhibition, % at 57.5 µM | hit rate 4.5% among 410,000 | AID 1259415, 2018; in the data active = activity change below about -60%; inconclusive = no clear call, values can overlap the other calls; inactive = above about -39%
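Steps: HFFs plated, 16 h 37C; compounds added; HCMV-luciferase added to MOI 1 PFU/cell; 72 h 37C; OneGlo reagent, 5 min room temperature; luminescence read, normalized to controls.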
HCV inh = qHTS Assay for Inhibitors of Hepatitis C Virus (HCV) | Potency, µM (series often up to 41.8 µM), usual class: inhibitors | Huh7.5.1 HCVcc-Cre infection, luciferase reporter, 44 h | hit rate 3.4% among 340,000 | AID 651820, 2012; active = well fitted inhibition curve with a large enough effect; inconclusive = small, poorly fitted or top-dose-only effect, or another doubt; inactive = no such curve, though single readings can be large or run the other way
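Luciferase read-out (15 sec integration) after a 15 min room-temperature substrate step quantifies HCVcc-Cre infection. Cells, 1,000 per well, had compound added 4 h post-plating, then virus at ~0.5 moi, and were cultured 44 h.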
Vaccinia mCherry = qHTS for Stage-Specific Inhibitors of Vaccinia Orthopoxvirus: mCherry Reporter Primary qHTS. AID 720579, 2013. Potency, µM (top dose mostly 36.5 µM), usual class: inhibitors. hit rate 0.63% among 310,000. Vaccinia virus mCherry reporter infection, fluorescence; calls by dose curve; tested in A549 cells; note: nearly all actives have a fitted effect of over 35% in size
Vaccinia Venus = qHTS for Stage-Specific Inhibitors of Vaccinia Orthopoxvirus: Venus Reporter Primary qHTS; Vaccinia virus Venus reporter expression, fluorescence; Potency, µM (highest dose often 36.5 µM), usual class: inhibitors; hit rate 0.46% among 330,000; AID 720580, 2013; calls by dose curve; tested in A549 cells; note: nearly all actives have a fitted effect of over 30% in size
Large screens that a line does not name were inactive. Most compounds without a hit are left out; they make up all but 7.3% or so of the library.

Cc1ccc(S(=O)(=O)N/N=C\c2cc([N+](=O)[O-])ccc2Cl)cc1	HCMV inh -90 (no result: FMDV inh)
N#C/C(=C\c1ccc([N+](=O)[O-])cc1)c1ccccn1	HCMV inh -74.6
O=C(NCCc1csc(-c2ccc(Cl)cc2)n1)c1cccs1	FMDV inh 25.1µM, HCMV inh inconclusive (no result: HCV inh)
Cn1nc(C(C)(C)C)cc1C(=O)NCc1ccc(N2CCCC2=O)cc1	FMDV inh inconclusive, HCMV inh -100.1, HCV inh inconclusive (no result: Vaccinia mCherry, Vaccinia Venus)
CSc1ccc(CNCCCSc2ncccn2)cc1	none
COc1ccc(NC(=O)C2CCC(C(C)(C)C)CC2)cc1S(=O)(=O)N1CCCCC1 (configuration not stated)	FMDV inh 17.8µM, HCMV inh -85.9, Vaccinia Venus inconclusive
CCOc1ccc(-c2cc3nc(C4CCN(C(=O)OC(C)(C)C)CC4)c(C(=O)Nc4ccc(C)c(F)c4)cn3n2)cc1	HCMV inh -93.1 (no result: HCV inh)
CC1(c2nc3ccccc3cc2C#N)OCCO1	none (no result: HCV inh)
O=C(Nc1ccc(-c2nnc3n2CCCCC3)cc1)c1cc2ccccc2o1	none
OCCNC(=S)NCCc1ccccc1	HCMV inh inconclusive
Cc1cccc(CCNC(=O)c2cc(S(=O)(=O)N3CCCC3)cn2C)c1	HCV inh 8.91µM
COc1ccc(C2=NOC(Cn3nc(C(=O)NCc4ccc(C)cc4)cc3-c3ccccc3)C2)cc1 (configuration not stated)	HCV inh 8.9µM
CCOC(=O)C1CSCCS(=O)(=O)N1Cc1cccc(Cl)c1 (configuration not stated)	none (no result: FMDV inh, HCV inh, Vaccinia mCherry, Vaccinia Venus)
COc1ccc(Cl)cc1NC(=O)CSc1nc(Nc2ccccc2)nc(N2CCOCC2)n1	FMDV inh inconclusive, HCV inh 11µM (no result: Vaccinia mCherry, Vaccinia Venus)
CCOc1ccc(CCNC(=O)c2cccc(S(=O)(=O)N3CCCCC3)c2)cc1OCC	FMDV inh 28.2µM, HCV inh inconclusive
Fc1ccc(NC(=S)NCCc2ccccn2)cc1	HCMV inh inconclusive
O=C(C[n+]1cc(-c2ccc(F)cc2)n2c1CCC2)Nc1nc(-c2ccc(F)cc2)cs1	HCV inh inconclusive
COc1ccc(CN2CCC(n3nccc3NC(=O)CCc3ccccc3)CC2)c(C)c1C	FMDV inh inconclusive (no result: Vaccinia mCherry, Vaccinia Venus)
Cc1nn2c(NCCOCCO)c3c(nc2c1-c1ccccc1)CCCC3	HCV inh 11.2µM (no result: HCMV inh, Vaccinia mCherry, Vaccinia Venus)
COc1cccc2c1C(=O)c1c(O)c3c(c(O)c1C2=O)CC(O)(C(C)=O)CC3OC1CC(N(C)C)C(O)C(C)O1 (configuration not stated)	HCMV inh -98.3, HCV inh 0.562µM
COc1ccc(CCNC(=O)c2cccc(S(=O)(=O)N3CCCC3)c2)cc1OC	none (no result: Vaccinia mCherry, Vaccinia Venus)
CCCc1cc(C(=O)Nc2cc(C)ccc2O)no1	HCMV inh -69.1, HCV inh inconclusive, Vaccinia mCherry inconclusive
NC(=S)N/N=C/c1cc([N+](=O)[O-])ccc1Cl	Vaccinia mCherry inconclusive, Vaccinia Venus 2.2µM
Cc1ccc(CN2C(=O)C(CC(C)C)Nc3ncnc(N4CCN(c5ccccn5)CC4)c32)cc1 (configuration not stated)	HCV inh inconclusive, Vaccinia mCherry 28.2µM, Vaccinia Venus inconclusive
CC(C)c1ccc(/C=C/C(=O)Nc2nc3ccc([N+](=O)[O-])cc3s2)cc1	HCMV inh inconclusive (no result: Vaccinia mCherry, Vaccinia Venus)
CC[C@H](C)C1OC(=O)[C@@H](C)[C@@H](CC)NC(=O)[C@H](C)N(C)C(=O)C(C)(C)C(=O)C(C)NC(=O)[C@H](Cc2ccc(OC)cc2)N(C)C(=O)[C@H](C(C)C)N(C)C(=O)CNC(=O)[C@H](CC(C)C)N(C)C(=O)CNC1=O (some centres not stated)	Vaccinia mCherry 0.891µM, Vaccinia Venus 1µM (no result: HCMV inh, HCV inh)
COc1ccc(Cl)cc1NC(=O)c1cnc2sc(N3CCOCC3)nn2c1=O	none (no result: HCV inh)
O=C(NCc1ccccc1Cl)C(=O)NCC(c1cccs1)S(=O)(=O)c1cccs1 (configuration not stated)	HCMV inh -61.5 (no result: HCV inh)
O=C(NCc1cccnc1)c1cccc(S(=O)(=O)N2CCCC2)c1	none
CCc1sc(C(=O)Nc2ccccc2N2CCOCC2)cc1C	HCMV inh -75.4, HCV inh inconclusive
